Outcome data for 118 compounds are collected here from PubChem BioAssay AID618 (Sanford-Burnham Center for Chemical Genomics, 2007).

Screen size: about 87,000 compounds; about 540 (0.62%) were called active. No rule for the calls is given here. What follows is part of a selection rich in actives, with near analogues and random picks from the rest. Entries with a potency or affinity are not part of this list.

This assay is described as follows: MT1-MMP gene expression reporter suppression – cell-based, luciferase reporter, luminescence (AID 618).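 Also: actives suppress MT1-MMP promoter-driven transcription so potencies describe inhibitors.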 The note with it: MT1-MMP promoter luciferase reporter cells.
Regarding `CC1=C(C#N)C(c2cccnc2)C2=C(CC(c3ccc(Cl)cc3)CC2=O)N1` (stereo not drawn), the call was inactive. With `Cc1nnc2n(C3CCCCC3)c(=O)c3c4c(sc3n12)CCC4` the entry was “inactive”; with `Fc1ccc2[nH]c3c(N4CCN(c5ccccc5)CC4)ncnc3c2c1`, “inactive”; with `CCOc1ccc(-c2cc(CCCC(=O)NCCc3ccc(OC)c(OC)c3OC)no2)cc1`, “inactive”.

With `Cc1ccc(NC(=O)c2cc(C)on2)cc1`, the compound was called inactive. For `C=CCNc1ncnc2c1cnn2-c1cccc(C)c1` the value was “inactive”.

Consider `N=C1C(c2ccc(Br)cc2)=C(O)C2CCc3ccccc3N12` (stereo not drawn), for which the compound was called inactive. For `COC(=O)[C@@H]1C[C@@H]2CC[C@@H](O)C[C@@H]2N1Cc1ccc(Cl)cc1` the value was “inactive”. With `CCc1nnc(NC(=O)c2c(OC)cccc2OC)s1` the entry was “inactive”; with `CC(=O)Nc1cc(-c2ccc(Cl)cc2)nn1-c1ccccc1`, “inactive”; with `CCOC(=O)Nc1sc(C(=O)N(CC)CC)c(C)c1C(=O)OCC`, “inactive”. With `CCCn1c(-c2ccc(OC)cc2)nc2c(=O)n(C)c(=O)[nH]c21` the entry was “inactive”; with `O=C(O)CSc1nnc(-c2ccc3c(c2)OCO3)o1`, “inactive”; with `CC(C)Oc1ccccc1C1CC(=O)Nc2cc3c(cc21)OCCO3` (stereo not drawn), “inactive”. `Cc1cccc(C)c1NC(=O)CSc1nnc(CCCCCNC(=O)OC(C)(C)C)o1`: the call was inactive. With `O=C(O)Cc1ccc(C(=O)c2cccs2)s1` the entry was “inactive”.

Regarding `Cc1cc(N)n2ncc(-c3ccccc3)c2n1`, the call was inactive. With `Cc1cc2ncn(CC(O)COC3CCCCC3)c2cc1C` (stereo not drawn) the entry was “inactive”; with `COc1ccccc1/C=N/NC(=O)C1=NNC(c2ccccc2)(c2ccccc2)C1`, “inactive”. In the case of `C=C(c1ccc(OC)cc1)c1ccc(OC)cc1`, the outcome was inactive. In the case of `COc1cccc(-n2nnnc2SCC(=O)NC2CCCC2)c1`, the call was inactive. Take `Cn1nnnc1Sc1ncnc2scc(-c3ccc(F)cc3)c12`: the result was inactive. For `CCc1ccc(-c2nn[nH]n2)cc1` the value was “inactive”; for `COC(=O)c1ccc(-c2nc3ccc(C)cc3o2)cc1`, “inactive”. With `COc1ccc(OC)c(C2=Nn3c(nnc3-c3cc(OC)c(OC)c(OC)c3)SC2)c1` the entry was “inactive”; with `CC(C)c1ccc(OCc2nc(-c3ccccn3)no2)c(Br)c1`, “inactive”; with `COC(=O)C12CC3CC(C1)CC(n1cnc(Cl)n1)(C3)C2`, “inactive”. With `CCCCCOC(=O)CSc1n[nH]c(=O)[nH]c1=O` the entry was “inactive”. With `COc1ccc(C(=O)Nc2ccccc2C(=O)NCCN2CCOCC2)cc1`, the compound was classed as inactive. With `COc1cc(C2C(C#N)=C(C)NC3=C2C(=O)c2ccccc23)cc(OC)c1OC` (stereo not drawn), the call was active.

Consider `Nc1ccc2nc(-c3ccccc3)[nH]c2c1`, for which the outcome was inactive. With `Cc1ccc(NC2=C/C(=N\S(=O)(=O)c3cccs3)c3ccccc3C2=O)c(C)c1` the entry was “inactive”; with `CC1(C)CC(=O)C2=C(C1)Nc1ncnn1C2c1ccccn1` (stereo not drawn), “inactive”. For `Cc1ccc(-n2nc3c(c2NC(=O)c2ccc(OC(C)C)cc2)CS(=O)C3)cc1` (stereo not drawn) the value was “inactive”. Consider `Cc1cc(C)n(-c2ccc3cccc(NS(C)(=O)=O)c3n2)n1`, for which the outcome was inactive.

`CCc1cccc(CC)c1NC(=O)CN1CC(C)SC1=NC1CCCCC1` (stereo not drawn): the outcome was inactive. Consider `COCCNC(=O)C(c1cccs1)N(Cc1cccs1)C(=O)Cn1nnc2ccccc21` (stereo not drawn), for which the compound was called inactive. Take `c1cc(-c2noc(-c3ccc4c(c3)OCO4)n2)ccn1`: the compound was classed as inactive. For `Cc1nnc(SCC(=O)Nc2sc3c(c2C#N)CCCC3)[nH]c1=O`, the result was inactive. With `COc1ccc(N2CCN(C(=O)CCNS(=O)(=O)c3cccs3)CC2)cc1` the entry was “inactive”; with `O=C(c1cccnc1)N1CCCc2ccccc21`, “inactive”. For `O=C(Nc1cnccn1)c1cccc(C(F)(F)F)c1` the value was “inactive”; for `CC(=O)c1ccc(Oc2cc(C)nc(NCc3ccccc3)n2)cc1`, “inactive”; for `CCCC(=O)Nc1ccc(Cl)c(NC(=O)c2cccnc2)c1`, “inactive”.

On to `Cc1cc(NCCCn2ccnc2)n2nc(C)c(-c3ccccc3)c2n1`, for which the compound was called inactive.

Consider `COc1ccc(C)cc1NC(=O)c1ccc(N(C)S(C)(=O)=O)cc1`, for which the compound was called inactive. With `Cn1c(=O)c2c(nc(NCc3cccnc3)n2Cc2cccc(C(F)(F)F)c2)n(C)c1=O`, the outcome was inactive. For `CCOC(=O)c1c(COC(=O)c2ccco2)nc2ccccc2[n+]1[O-]` the value was “inactive”; for `O=C(Nc1ccc(NC(=O)C2CCCCC2)cn1)c1ccco1`, “active”. With `O=C(CSc1nnc(-c2cccs2)o1)c1cccs1` the entry was “inactive”. With `COc1ccc(NC(=O)c2cccs2)cc1` the entry was “inactive”; with `O=C(c1cccc(Cl)c1)N1CCN(c2ccccn2)CC1`, “inactive”; with `Cc1ccsc1C(=O)N1CC(=O)Nc2ccccc21`, “inactive”. As to `Nc1nnnn1/N=C/c1cccc(OCc2ccccc2Cl)c1`, the call was inactive.

Regarding `CC1Cc2ccccc2N1c1nc(C2CC2)nc2c1nnn2Cc1ccccc1` (stereo not drawn), the outcome was inactive. For `Cc1ccc(C(=O)NCc2cccs2)cc1S(=O)(=O)N1CCCCC1` the value was “inactive”; for `Cc1csc2nc(CSc3nc4ccccc4o3)cn12`, “inactive”; for `COc1ccc(OC)c(S(=O)(=O)NC2CCCCC2)c1`, “inactive”. Consider `O=C(CCl)N(c1ccc(Cl)cc1)c1c[nH]c2ccccc12`, for which the result was active. With `CCc1c(-c2ccccc2)nc2nc(C)c(C)nn12` the entry was “inactive”; with `CN1CCC(NC(=O)c2cccs2)CC1`, “inactive”. For `COc1ccc2c(c1OC)C(=O)N(c1ccc3c(c1)CCC3)C2=O` the value was “inactive”. Consider `CCN(CC)c1ccc2cc(C(=O)Nc3ccc(-n4cnnn4)c(OC)c3)c(=O)oc2c1`, for which the call was inactive. `CCOC(=O)c1c(NC(=O)CN(CC)CC)sc2c1CCC2`: the result was inactive. For `COc1ccc(C2C(C#N)=C(C)NC3=C2C(=O)c2ccccc23)cc1` (stereo not drawn) the value was “inactive”.

For the compound `CCSc1n[nH]c2nc3c(c(=O)n12)C1(CCCC1)Cc1ccccc1-3`, the outcome was inactive. With `Cc1nc(-c2ccc(NC(=O)c3cccs3)cc2)cs1` the entry was “active”; with `Cc1c(C(=O)N2CCOCC2)[nH]c2c1C(=O)CC(c1ccccc1Cl)C2` (stereo not drawn), “inactive”; with `CCOC(=O)C(N)CSC1CC(=O)N(c2ccc(C(=O)OC)cc2)C1=O` (stereo not drawn), “inactive”. For `Nc1nonc1C(=Nc1ccccc1)NO`, the result was inactive.

As for `COc1ccc(/C(C)=N\n2cnnc2)cc1`, the outcome was inactive.

In the case of `Cc1ccc(-c2nn(CC(=O)NCc3cc(-c4nn(C)c(=O)c5ccccc45)ccc3C)c(=O)c3ccccc23)cc1`, the outcome was inactive. For `CN(C)S(=O)(=O)c1ccc(C(=O)OCC(=O)NC(=O)NCc2ccccc2)cc1` the value was “inactive”; for `COc1ccc(-c2cc3nc4n(c(=O)c3s2)CCOC4)cc1`, “inactive”. `Cc1cc(N2CCC(C)CC2)n2ncc(-c3ccccc3)c2n1`: the compound was classed as inactive. With `CCC(CC)C(=O)NCCc1cc2c(C)ccc(C)c2[nH]c1=O` the entry was “inactive”.

Consider `COc1ccc(NC(=O)/C(Cl)=C(/Cl)S(=O)Cc2ccc(C)cc2)cn1` (stereo not drawn), for which the compound was called active. For `CCC(=O)Nc1cc2c(cc1C(C)=O)OCCO2` the value was “inactive”. With `Nc1cc(N)cc(-c2nc3ccccc3o2)c1` the entry was “inactive”. For `CC(C)(C)c1ccc(OCc2nc(-c3ccccn3)no2)c(Br)c1` the value was “inactive”; for `O=S(=O)(NCCOCC(F)(F)C(F)F)c1ccc2oc3ccccc3c2c1`, “inactive”. For the compound `O=c1[nH]nc(Cc2ccc(Cl)cc2)c2ccccc12`, the result was inactive. As to `O=C1c2ccccc2C(=O)c2c1oc(C(F)(F)F)c2C(=O)c1ccccc1`, the result was inactive.

On to `Cc1nc(SCC(=O)NC2CCCC2)[nH]c(=O)c1Cc1ccccc1`, for which the compound was called inactive. Turning to `S=c1sc2c(N3CCOCC3)ncnc2n1-c1ccccc1`, the outcome was inactive. For the compound `CC(C)(C)NCC(O)COc1ccccc1C(=O)CCc1ccccc1` (stereo not drawn), the result was inactive. With `Cc1ccc(C)c(Cn2nnc3c(=O)[nH]c(C4CCN(C(=O)c5cccs5)CC4)nc32)c1` the entry was “inactive”; with `Cc1ccc2oc(-c3ccco3)nc2c1`, “inactive”; with `COc1cccc(-c2cn3nc4c(nc3n2)CCCC4)c1`, “active”. Turning to `COc1ccc(-c2nsc3c(N4CCCC4)ncnc23)cc1`, the outcome was active. With `COCCCNS(=O)(=O)c1ccc2c(c1)CCN2C(C)=O` the entry was “inactive”; with `CCN(Cc1ccccc1)S(=O)(=O)c1nc2nc(C)c(C)c(C)n2n1`, “inactive”. As for `COc1ccc(CCN2CCC(Nc3nc4ccccc4n3Cc3ccc(F)cc3)CC2)cc1`, the compound was called active. With `COc1ccc(C2CC(=O)n3c(nc4ccccc43)S2)cc1OC` (stereo not drawn) the entry was “inactive”; with `COc1ccccc1CN1CCSCC1`, “inactive”. With `Cc1cc(C)nc(SCCn2c(N(C)Cc3ccccc3)nc3c2c(=O)n(C)c(=O)n3C)n1` the entry was “inactive”; with `COc1ccc(-c2nnn(CCC(=O)O)n2)cc1`, “inactive”. `COc1ccc(-c2nc3n(c2Br)CCC3)cc1`: the result was inactive. With `CCCCC(=O)c1ccc(O)cc1O` the entry was “inactive”; with `COCCCNC(=O)Cn1nnc(-c2ccccc2NC(=O)c2ccccc2F)n1`, “inactive”; with `CCOc1ccc(OCc2ccc(C(=O)N3CCCC3)o2)cc1`, “inactive”. With `Oc1ccccc1-c1cc(-c2ccc3c(c2)OCCO3)n[nH]1` the entry was “active”; with `c1c2c(cc3sc(N4CCCCC4)nc13)OCCO2`, “active”; with `COc1cc(NS(=O)(=O)c2ccc3c(c2)n(C)c(=O)n3C)cc(OC)c1`, “inactive”. For `N#CC1=C(N)C(C#N)(C#N)[C@H](c2ccoc2)[C@H]2CN(Cc3ccccc3)CC=C12` the value was “active”. For `COc1cccc(NS(=O)(=O)c2ccc3[nH]cc(C(=O)NC4CC4)c(=O)c3c2)c1`, the result was inactive. With `COc1ccc(S(=O)(=O)Cc2ccc(C(=O)N3CCc4ccccc4C3)o2)cc1` the entry was “inactive”. Consider `O=C(O)CCCc1nc(-c2ccccc2)no1`, for which the result was inactive. For `CCC(C)(C)n1nnnc1C(c1ccc2ncccc2c1)N1CCN2CCCC2C1` (stereo not drawn) the value was “inactive”; for `COc1ccc(OC)c(S(=O)(=O)n2nc(-c3ccccc3)cc2N)c1`, “inactive”; for `CCOC(CNC(=O)c1cccn2c(=O)c3cc(Cl)ccc3nc12)OCC`, “inactive”. Consider `O=C(COC(=O)c1cccs1)c1ccccc1`, for which the compound was classed as inactive.

For `N#CC1=C(N)Oc2c(ccc3cccnc23)C1c1cccnc1` (stereo not drawn), the outcome was inactive. With `Cc1cccc(C)c1NC(=O)Cn1c(CN2CCCCC2)nc2ccccc2c1=O` the entry was “inactive”; with `COC(=O)CSc1nsc(SCC(=O)OC)n1`, “inactive”.

Turning to `O=C(OC1CCOC1=O)c1ccc(-c2nc3ccccc3s2)s1` (stereo not drawn), the compound was classed as inactive. With `Cc1c(C(=O)OCCOC(C)C)[nH]c2c1C(=O)CC(C)(C)C2` the entry was “inactive”; with `COc1ccc(C(CNC(=O)c2ccc(-n3cnnn3)cc2)N2CCOCC2)cc1` (stereo not drawn), “inactive”.
